Test results from the supplement of paper PMC8047044.
“And” between values parts separate entries of the source, which are not always exact repeats. Equal values may be shown once. Where a name gives a salt, the structure may show the parent alone.

system: Neuro-2a; assay: neurite formation score, plate-normalized to DMSO control mean 5.04 (score (0-8 scale)); higher = more or longer neurites; details: 0.1 µM
Experimental: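 Neuro-2a mouse neuroblastoma cells in PLL-coated 96-well plates were pre-treated for 1 h in DMEM(+) with each kinase inhibitor at 0.1 µM, then switched to serum-free DMEM(-) with inhibitor to induce neurite outgrowth and fixed about 2-3 h later. Three blinded observers scored neurite formation from 0 (no neurites) to 8 (long neurites on almost all cells).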

Compound	neurite formation score
Cc1ccc(NC(=O)c2cccc(N(C)C)c2)cc1NC(=O)c1ccc(O)cc1	4.58
O=[N+]([O-])c1ccc(-c2nc(-c3ccc(F)cc3)c(-c3ccncc3)[nH]2)cc1	4.25
COc1cc2ncnc(Oc3cccc(NC(=O)Nc4cc(C(C)(C)C(F)(F)F)on4)c3)c2cc1OC	4.71
CCCCCCCCCCCCCC(=O)OC[C@H](CO)OC(=O)CCCCCCCCCCCCC [1,2-Dimyristoyl-sn-glycerol]	5.08
CCN(CCO)CCCOc1ccc2c(Nc3cc(CC(=O)Nc4cccc(F)c4)[nH]n3)ncnc2c1 [Barasertib (AZD1152-HQPA)]	4.58
Cc1cccc(CC(=O)N2CCc3c2ccc(-c2cn(C)c4ncnc(N)c24)c3F)n1	4.42
Cc1ccc(Nc2nccc(N(C)c3ccc4c(C)n(C)nc4c3)n2)cc1S(N)(=O)=O [Pazopanib Hydrochloride]	4.88
COc1cc2c(Nc3ccc(NC(=O)c4ccccc4)cc3)ncnc2cc1OCCCN1CCOCC1	4.58
CC(C)(C)c1cc(NC(=O)Nc2ccc(-c3cn4c(n3)sc3cc(OCCN5CCOCC5)ccc34)cc2)no1 [Quizartinib (AC220)]	5.21
CCN(CCCOc1ccc2c(Nc3cc(CC(=O)Nc4cccc(F)c4)[nH]n3)ncnc2c1)CCOP(=O)(O)O	4.71
O=C1NC(=O)C(=Cc2ccc(-c3ccc(F)cc3)o2)S1 (stereo in doubt)	3.08
C[C@@H](Oc1cc(-c2cnn(C3CCNCC3)c2)cnc1N)c1c(Cl)ccc(F)c1Cl [(R)-Crizotinib]	4.71
Cc1ccccc1-n1c(Cn2nc(-c3cccc(O)c3)c3c(N)ncnc32)nc2cccc(C)c2c1=O	4.75
Cc1nc(N)sc1-c1ccnc(Nc2ccc(N3CCOCC3)cc2)n1	4.58
CNC(=O)c1cc(Oc2ccc(NC(=O)Nc3ccc(Cl)c(C(F)(F)F)c3)cc2)ccn1 [Sorafenib]	4.71
CCS(=O)(=O)c1cccc(-c2cc(C(=O)NC3CCN(C)CC3)c(C)c3[nH]c4ncc(C)cc4c23)c1	4.58
OCCn1cc(-c2ccc3c(c2)CC/C3=N\O)c(-c2ccncc2)n1	4.58
Cn1cc(-c2ccc3c(c2)CCN3C(=O)Cc2cccc(C(F)(F)F)c2)c2c(N)ncnc21	5.25
O=C(NC(NC(=S)Nc1ccc(F)c([N+](=O)[O-])c1)C(Cl)(Cl)Cl)C(c1ccccc1)c1ccccc1 (stereo not given)	4.25
COc1cc(C(=O)NC2CCN(C)CC2)ccc1Nc1ncc2c(n1)N(C1CCCC1)CC(F)(F)C(=O)N2C	4.25

Compound	neurite formation score
CCN(CC)CCCCNc1ncc2cc(-c3cc(OC)cc(OC)c3)c(NC(=O)NC(C)(C)C)nc2n1	5.21
CN(c1ncccc1CNc1nc(Nc2ccc3c(c2)CC(=O)N3)ncc1C(F)(F)F)S(C)(=O)=O	3.54 and 4.88
Oc1ccc(Nc2nc(-c3ccc(Cl)cc3)cs2)cc1	2.42
O=C(NC[C@H](O)CO)c1ccncc1Nc1ccc(I)cc1F	5.54
COc1ccc(-c2nc(N3CCOCC3)c3sc(CN(C)c4ncc(C(=O)NO)cn4)cc3n2)cn1	3.58
CC[C@@H]1C(=O)N(C)c2cnc(Nc3ccc(C(=O)NC4CCN(C)CC4)cc3OC)nc2N1C1CCCC1	4.58
C[C@H](NC(=O)/C(C#N)=C/c1cccc(Br)n1)c1ccccc1	4.58
CNC(=O)c1ccccc1Nc1nc(Nc2ccc(N3CCOCC3)cc2OC)ncc1Cl	4.58
CNC(=O)c1cc(COc2nnc(Nc3ccc(Cl)cc3)c3ccoc23)ccn1 [Telatinib (BAY 57-9352)]	4.92
CCOc1cc2ncc(C#N)c(Nc3ccc(OCc4ccccn4)c(Cl)c3)c2cc1NC(=O)/C=C/CN(C)C [Neratinib (HKI-272)]	5.09
c1cc(-c2cnn3cc(-c4ccc(N5CCNCC5)cc4)cnc23)c2cccnc2c1	4.75
CCN1CCN(c2ccc(Nc3cc(N(C)C(=O)Nc4c(Cl)c(OC)cc(OC)c4Cl)ncn3)cc2)CC1	4.09
CN1CCN(c2ccc(OC(F)(F)F)c(Nc3ncc4c(n3)-c3c(c(C(N)=O)nn3CCO)CC4)c2)CC1	4.42
O=C(Nc1ccc(-c2ccnc(Nc3ccc(N4CCOCC4)cc3)n2)cc1)C1CCCN1 (stereo not given)	4.92
COc1cc2/c(=N/c3ccc(Br)cc3F)nc[nH]c2cc1OCC1CCN(C)CC1 [Vandetanib (ZD6474)]	5.09
Cc1nc(-c2cn3c(n2)-c2ccc(-c4cnn(C(C)(C)C(N)=O)c4)cc2OCC3)n(C(C)C)n1	4.92
Cc1c[nH]c(/C=C2\C(=O)Nc3ccccc32)c1CCC(=O)O	5.92
CC1(COc2ccc3c(c2)ncn3-c2ccc3cccc(N4CCC(N)CC4)c3n2)COC1	4.21
CC(C)(C#N)c1ccc(N2C(=O)OCc3cnc4ccc(-c5cnc6ccccc6c5)cc4c32)cc1	4.25
C[C@@H](Oc1cc(-n2cnc3ccc(CN4CCN(C)CC4)cc32)sc1C(N)=O)c1ccccc1C(F)(F)F	3.58
